# The full list was thinned out, with the strongest signals kept by preference.
# How the values were obtained:
# Experiment in all cases: glycan array binding signal (z-score within array); higher = stronger binding
# Settings in all cases: glycan notation: IUPAC condensed, linker removed
# [1] = target: Fuc(a1-2)Gal(b1-3)GalNAc(a1-3)[Fuc(a1-2)]Gal(b1-4)Glc
# Procedure, shortened: (§1)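 Columns mapping to the same glycan were averaged after glycan names were converted to IUPAC-condensed notation. The data come from 3228 arrays in the Consortium for Functional Glycomics database, limited to those with an available protein sequence. Binding is reported as a within-array Z-score averaged across arrays of one protein sequence and across linkers.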
# [2] = target: Fuc(a1-2)Gal(b1-3)GalNAc(b1-3)Gal
# Procedure, shortened: as §1
# Fuc(a1-2)Gal(b1-4)GlcNAc = target: Fuc(a1-2)Gal(b1-4)GlcNAc
# Procedure, shortened: as §1
# [3] = target: Fuc(a1-2)Gal(b1-4)GlcNAc(b1-6)GalNAc
# Procedure, shortened: as §1
# [4] = target: Fuc(a1-2)[Gal(a1-3)]Gal(b1-3)GlcNAc(b1-3)GalNAc
# Procedure, shortened: as §1
# [5] = target: Fuc(a1-2)[GalNAc(a1-3)]Gal(b1-4)Glc
# Procedure, shortened: as §1
# [6] = target: Fuc(a1-2)[GalNAc(b1-3)]Gal
# Procedure, shortened: as §1
# [7] = target: Fuc(a1-3)[Gal(b1-4)]GlcNAc(b1-2)Man(a1-3)[Fuc(a1-3)[Gal(b1-4)]GlcNAc(b1-2)Man(a1-6)]Man(b1-4)GlcNAc(b1-4)GlcNAc
# Procedure, shortened: as §1
# [8] = target: Gal(a1-3)Gal(b1-3)GlcNAc(b1-3)GalNAc
# Procedure, shortened: as §1
# [9] = target: Gal(b1-3)GlcNAc(a1-6)Gal(b1-4)GlcNAc
# Procedure, shortened: as §1
# [10] = target: Gal(b1-3)GlcNAc(b1-3)Gal(b1-4)Glc
# Procedure, shortened: as §1
# [11] = target: Gal(b1-3)GlcNAc(b1-3)Gal(b1-4)GlcNAc(b1-6)[Gal(b1-3)GlcNAc(b1-3)]Gal(b1-4)Glc
# Procedure, shortened: as §1
# [12] = target: Gal(b1-3)GlcNAc(b1-6)[Gal(b1-3)]GalNAc
# Procedure, shortened: as §1
# [13] = target: Gal(b1-3)[GlcNAc(b1-6)]GalNAc
# Procedure, shortened: as §1
# [14] = target: Gal(b1-4)GlcNAc(b1-2)[Gal(b1-4)GlcNAc(b1-4)]Man(a1-3)[GlcNAc(b1-4)][Gal(b1-4)GlcNAc(b1-2)[Gal(b1-4)GlcNAc(b1-6)]Man(a1-6)]Man(b1-4)GlcNAc(b1-4)GlcNAc
# Procedure, shortened: as §1
# [15] = target: Gal(b1-4)GlcNAc(b1-2)[Gal(b1-4)GlcNAc(b1-6)]Man(a1-6)[Gal(b1-4)GlcNAc(b1-2)Man(a1-3)]Man(b1-4)GlcNAc(b1-4)[Fuc(a1-6)]GlcNAc
# Procedure, shortened: as §1
# [16] = target: Gal(b1-4)GlcNAc(b1-3)Gal(b1-3)GlcNAc
# Procedure, shortened: as §1
# [17] = target: Gal(b1-4)GlcNAc(b1-3)Gal(b1-4)Glc
# Procedure, shortened: as §1
# [18] = target: Gal(b1-4)GlcNAc(b1-3)Gal(b1-4)GlcNAc(b1-2)Man(a1-3)[Gal(b1-4)GlcNAc(b1-3)Gal(b1-4)GlcNAc(b1-2)Man(a1-6)]Man(b1-4)GlcNAc(b1-4)[Fuc(a1-6)]GlcNAc
# Procedure, shortened: as §1
# [19] = target: Gal(b1-4)GlcNAc(b1-3)Gal(b1-4)GlcNAc(b1-3)Gal(b1-4)GlcNAc(b1-2)Man(a1-3)[Gal(b1-4)GlcNAc(b1-3)Gal(b1-4)GlcNAc(b1-3)Gal(b1-4)GlcNAc(b1-2)Man(a1-6)]Man(b1-4)GlcNAc(b1-4)[Fuc(a1-6)]GlcNAc
# Procedure, shortened: as §1
# [20] = target: Gal(b1-4)GlcNAc(b1-3)Gal(b1-4)GlcNAc(b1-3)Gal(b1-4)GlcNAc(b1-3)Gal(b1-4)GlcNAc(b1-2)Man(a1-3)[Gal(b1-4)GlcNAc(b1-3)Gal(b1-4)GlcNAc(b1-3)Gal(b1-4)GlcNAc(b1-3)Gal(b1-4)GlcNAc(b1-2)Man(a1-6)]Man(b1-4)GlcNAc(b1-4)[Fuc(a1-6)]GlcNAc
# Procedure, shortened: as §1
# [21] = target: Gal(b1-4)GlcNAc(b1-3)Gal(b1-4)GlcNAc(b1-3)Gal(b1-4)GlcNAc(b1-3)Gal(b1-4)GlcNAc(b1-3)Gal(b1-4)GlcNAc(b1-2)Man(a1-3)[Gal(b1-4)GlcNAc(b1-3)Gal(b1-4)GlcNAc(b1-3)Gal(b1-4)GlcNAc(b1-3)Gal(b1-4)GlcNAc(b1-3)Gal(b1-4)GlcNAc(b1-2)Man(a1-6)]Man(b1-4)GlcNAc(b1-4)[Fuc(a1-6)]GlcNAc
# Procedure, shortened: as §1
# [22] = target: Gal(b1-4)GlcNAc(b1-3)Gal(b1-4)GlcNAc(b1-3)Gal(b1-4)GlcNAc(b1-3)Gal(b1-4)GlcNAc(b1-3)Gal(b1-4)GlcNAc(b1-3)Gal(b1-4)GlcNAc(b1-2)Man(a1-3)[Gal(b1-4)GlcNAc(b1-3)Gal(b1-4)GlcNAc(b1-3)Gal(b1-4)GlcNAc(b1-3)Gal(b1-4)GlcNAc(b1-3)Gal(b1-4)GlcNAc(b1-3)Gal(b1-4)GlcNAc(b1-2)Man(a1-6)]Man(b1-4)GlcNAc(b1-4)GlcNAc
# Procedure, shortened: as §1
# [23] = target: Gal(b1-4)GlcNAc(b1-3)Gal(b1-4)GlcNAc(b1-3)[Gal(b1-4)GlcNAc(b1-3)Gal(b1-4)GlcNAc(b1-6)]GalNAc
# Procedure, shortened: as §1
# Gal3S(b1-4)GlcNAc6S = target: Gal3S(b1-4)GlcNAc6S
# Procedure, shortened: as §1
# [24] = target: GalNAc(b1-4)GlcNAc(b1-2)Man
# Procedure, shortened: as §1
binder,measurement,setting,value
"LCA (Lens culinaris), P02870 (protein) MASLQTQMISFYLIFLSILLTTIFFFKVNSTETTSFSITKFSPDQKNLIFQGDGYTTKGKLTLTKAVKSTVGRALYSTPIHIWDRDTGNVANFVTSFTFVIDAPSSYNVADEFTFFIAPVDTKPQTGGGYLGVFNSKEYDKTSQTVAVEFDTFYNAAWDPSNKERHIGIDVNSIKSVNTKSWNLQNGERANVVIAFNAATNVLTVTLTYPNSLEEENVTSYTLNEVVPLKDVVPEWVRIGFSATTGAEFAAHEVHSWSFHSELGGTSSSKQAADA",glycan array binding signal (z-score),[1],-0.201
same,glycan array binding signal (z-score),[2],-0.218
same,glycan array binding signal (z-score),Fuc(a1-2)Gal(b1-4)GlcNAc,-0.217
same,glycan array binding signal (z-score),[3],-0.218
same,glycan array binding signal (z-score),[4],-0.238
same,glycan array binding signal (z-score),[5],-0.232
same,glycan array binding signal (z-score),[6],-0.257
same,glycan array binding signal (z-score),[7],-0.237
same,glycan array binding signal (z-score),[8],-0.227
same,glycan array binding signal (z-score),[9],-0.211
same,glycan array binding signal (z-score),[10],-0.231
same,glycan array binding signal (z-score),[11],-0.238
same,glycan array binding signal (z-score),[12],-0.231
same,glycan array binding signal (z-score),[13],-0.238
same,glycan array binding signal (z-score),[14],-0.235
same,glycan array binding signal (z-score),[15],4.72
same,glycan array binding signal (z-score),[16],-0.225
same,glycan array binding signal (z-score),[17],-0.205
same,glycan array binding signal (z-score),[18],4.42
same,glycan array binding signal (z-score),[19],4.2
same,glycan array binding signal (z-score),[20],3.87
same,glycan array binding signal (z-score),[21],3.85
same,glycan array binding signal (z-score),[22],-0.192
same,glycan array binding signal (z-score),[23],0.058
same,glycan array binding signal (z-score),Gal3S(b1-4)GlcNAc6S,-0.227
same,glycan array binding signal (z-score),[24],-0.199

# Reference: the supplement of paper PMC8728848
